Some test systems named below: HCT-15 colon; HT29 colon; SNB-75 CNS; SNB-19 CNS; U251 CNS; PC-3 prostate; SK-MEL-5 melanoma; UACC-62 melanoma; LOX IMVI melanoma; SK-MEL-28 melanoma.
Common to all, as to assay: NCI-60 one-dose screen, 48 h (100 = growth as untreated, 0 = no growth, -100 = all killed)
Holding throughout (conditions): 10 µM unless noted

About 83,000 compounds went through this panel and 20% of them were active in at least one assay; those are over-represented in the sample as a whole.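 Plates (96-well) were seeded with cells, treated with compound at one concentration, and incubated for 48 hours before percent growth was determined.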 Values without a mark were called inactive. Active and inactive are the calls of the source. The calls were made as follows: active = growth percent below 10; inactive = the rest.

For `CCN(CC)CCN1C(=O)c2c(c3c4ccccc4[nH]c3c3[nH]c4ccccc4c23)C1=O`, the growth is 59.4% with HCT-15 colon; 46.5% in the assay on HT29 colon; 80% in the assay on SNB-75 CNS; 80.3% with SNB-19 CNS; 87.9% with U251 CNS; 82.5% in the assay with PC-3 prostate. Moreover, the growth with SK-MEL-5 melanoma was 94.3%; in the assay on UACC-62 melanoma, 87.2%; in the assay with LOX IMVI melanoma it was 82.3%; with SK-MEL-28 melanoma, 96.3%.

`COc1ccc(C(=O)NC(=O)Nc2ccc3c(c2)NC(=O)/C3=C\c2[nH]c(C)c(C(=O)O)c2C)cc1`: the growth in the assay on HCT-15 colon was 93.5%; with HT29 colon, 45.1%; in the assay with SNB-75 CNS, 73.7%; with SNB-19 CNS it was 80.3%; with U251 CNS, 52.9%; with PC-3 prostate it was 86.1%. Besides, the growth with SK-MEL-5 melanoma was 87.1%; with UACC-62 melanoma, 91.3%; with LOX IMVI melanoma, 82.5%; in the assay on SK-MEL-28 melanoma, 102%.

For the compound `COc1ccc(/C=C/C(=O)c2ccc(Oc3ncnc4ccccc34)cc2)cc1OC`, the growth in the assay on HCT-15 colon was 24.3%; in the assay on HT29 colon, 27.4%; in the assay on SNB-75 CNS, 74.8%; in the assay with SNB-19 CNS, 64.9%; in the assay with U251 CNS, 50.9%; in the assay on PC-3 prostate it was 82.1%. In addition, the growth is 72.5% with SK-MEL-5 melanoma, 76.9% in the assay on UACC-62 melanoma, 13.8% in the assay on LOX IMVI melanoma and 104% in the assay on SK-MEL-28 melanoma.

In the case of `O=c1cc(Cl)[nH]c(=O)[nH]1`, the growth is 107% in the assay on HCT-15 colon; 83.6% with HT29 colon; 100% in the assay on SNB-75 CNS; 107% in the assay on SNB-19 CNS; 97.5% in the assay with U251 CNS; 98.4% with PC-3 prostate. Besides, the growth in the assay on SK-MEL-5 melanoma is 101%; with UACC-62 melanoma, 86.3%; in the assay on LOX IMVI melanoma, 101%; in the assay on SK-MEL-28 melanoma, 105%.

On to `COc1cc(-c2nc3ccccc3s2)ccc1OCc1nc2n(n1)S(=O)(=O)c1ccccc1N2c1ccccc1`, for which the growth is 99.2% with HCT-15 colon; 104% in the assay on HT29 colon; 103% with SNB-75 CNS; 105% with SNB-19 CNS; 98.1% in the assay with U251 CNS; 96.7% in the assay on PC-3 prostate. The growth with SK-MEL-5 melanoma was 84.2%; in the assay with UACC-62 melanoma, 97.8%; in the assay on LOX IMVI melanoma, 93.2%; in the assay on SK-MEL-28 melanoma, 110%.

In the case of `CC(=O)CC/C=C(\C)[C@H](O)[C@H](C)C(=O)O[C@H]1C[C@H](C)C=C2C=C[C@@]3(C)O[C@@H](O)CC(=O)[C@]3(C)[C@H]21`, the growth with HCT-15 colon is 0.209% (active); in the assay with HT29 colon it was -33.8% (active); in the assay on SNB-75 CNS, -85.3% (active); with SNB-19 CNS, -12.3% (active); in the assay on U251 CNS, -25.9% (active); in the assay with PC-3 prostate, -31.2% (active). For the same compound, the growth in the assay on SK-MEL-5 melanoma is -91.7% (active); in the assay with UACC-62 melanoma, -56.6% (active); in the assay with LOX IMVI melanoma, -55.1% (active); in the assay with SK-MEL-28 melanoma, -40.7% (active).

In the case of `COc1ccccc1P(c1ccccc1OC)c1ccccc1OC`, the growth with HCT-15 colon is 104%; in the assay on HT29 colon, 92.2%; in the assay on SNB-75 CNS it was 98%; with SNB-19 CNS it was 75.7%; in the assay on U251 CNS it was 95.7%; with PC-3 prostate, 80%. The growth with SK-MEL-5 melanoma was 88.6%; with UACC-62 melanoma it was 90%; in the assay on LOX IMVI melanoma it was 85.4%; in the assay with SK-MEL-28 melanoma it was 117%.

For `Cc1ccc(Cn2cc(COc3ccc4c5ccnc(C)c5n(CCCc5ccccc5)c4c3)nn2)cc1`, the growth was 86.2% with HCT-15 colon; 71.8% in the assay on HT29 colon; 97.6% in the assay on SNB-75 CNS; 99.4% in the assay with SNB-19 CNS; 110% in the assay with U251 CNS; 81.4% with PC-3 prostate. Moreover, the growth in the assay with SK-MEL-5 melanoma was 80.4%; in the assay on UACC-62 melanoma, 95%; in the assay on LOX IMVI melanoma, 91.1%; in the assay with SK-MEL-28 melanoma, 104%.

Turning to `C=C1C(=O)O[C@H]2[C@H]1CC/C(COC(=O)c1ccc(Br)cc1)=C\CC[C@@]1(C)O[C@@H]21`, the growth with HCT-15 colon is -26.3% (active); in the assay on HT29 colon, -51.8% (active); in the assay with SNB-75 CNS it was 56%; with SNB-19 CNS it was 24%; in the assay on U251 CNS it was 4.28% (active); with PC-3 prostate, 20.3%. Also, the growth in the assay with SK-MEL-5 melanoma is 8.33% (active); with UACC-62 melanoma, -52.4% (active); in the assay on LOX IMVI melanoma, -94.6% (active); with SK-MEL-28 melanoma, -27% (active).

Consider `CNCCCOc1c(Br)cc(CCNC(=O)/C(Cc2cc(Br)c(OC)c(Br)c2)=N/O)cc1Br`, for which the growth in the assay with HCT-15 colon was -58.3% (active); in the assay with HT29 colon it was -48.2% (active); with SNB-75 CNS, 8.28% (active); in the assay with SNB-19 CNS it was -23% (active); in the assay with U251 CNS, -84% (active); in the assay with PC-3 prostate, -40.4% (active). The growth in the assay with SK-MEL-5 melanoma was -90.2% (active); in the assay with UACC-62 melanoma, -47% (active); in the assay with LOX IMVI melanoma, -80.1% (active); in the assay with SK-MEL-28 melanoma it was -64.2% (active).

On to `COc1cc(NC(C)CCCN2C(=O)c3ccccc3C2=O)c2nc(C)ccc2c1OC` (stereo not given), for which the growth with HCT-15 colon was 89.8%; in the assay on HT29 colon it was 98.4%; in the assay on SNB-75 CNS it was 82.6%; in the assay on SNB-19 CNS, 99.7%; in the assay with U251 CNS, 94.2%; with PC-3 prostate, 81.1%. In addition, the growth was 88.5% in the assay with SK-MEL-5 melanoma, 74.9% in the assay with UACC-62 melanoma, 85.7% in the assay on LOX IMVI melanoma and 97.4% in the assay with SK-MEL-28 melanoma.

Regarding `COc1cc(NS(=O)(=O)c2ccc(N)cc2)ncn1`, the growth with HCT-15 colon was 108%; with HT29 colon, 120%; in the assay on SNB-75 CNS it was 104%; in the assay with SNB-19 CNS, 99.8%; with U251 CNS it was 102%; in the assay on PC-3 prostate, 99.8%. In addition, the growth in the assay with SK-MEL-5 melanoma is 103%; with UACC-62 melanoma, 99.1%; in the assay on LOX IMVI melanoma, 94.3%; with SK-MEL-28 melanoma it was 121%.

For `O=C(Nc1ccc(-n2cc(-c3ccncc3)c(-c3ccc(O)c(Cl)c3)n2)cc1)c1cc(C(F)(F)F)cc(C(F)(F)F)c1`, the growth in the assay with HCT-15 colon is 34.6%; with HT29 colon, 51.7%; with SNB-75 CNS, 63.9%; in the assay on SNB-19 CNS, 66.2%; in the assay with U251 CNS, 43.8%; with PC-3 prostate, 35.8%. The growth with SK-MEL-5 melanoma was 60%; in the assay on UACC-62 melanoma, 71.2%; in the assay with LOX IMVI melanoma, 42.4%; in the assay on SK-MEL-28 melanoma, 68.8%.

The values above are taken from PubChem BioAssay (NCI).
